CtBP-E1A inh: blocks the CtBP interaction with E1A; AID 651724; activity change, % (test concentration not listed); AlphaScreen GST-E1A/His-CtBP binding, 1536-well; active compounds read low; 340,000 compounds, 0.49% hits; note: % is set by controls: 0 for no effect and ±100 for the full control effect
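Homogeneous bead-based format: GST-tagged E1A captured on glutathione donor beads, His-tagged CtBP on nickel acceptor beads; compounds precede bead addition by 2 h at 37 °C.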
S-ASM inh: blocks human secretory acid sphingomyelinase; placental ASM, HMU-PC fluorogenic substrate, 60 min; Potency, µM (top dose mostly 57.5 µM), for the others: at the highest dose activity change, negative = inhibition, usual class: inhibitors; 340,000 compounds, 0.006% hits; AID 504937; active = well fitted inhibition curve with a large enough effect; inconclusive = small, poorly fitted or top-dose-only effect; inactive = no such curve, though single readings can be large or run the other way; note: potency is the fitted concentration of half-maximal effect
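Fluorescence read-out (Ex 386 nm, Em 447 nm) after stopping the reaction at pH 10. Enzyme: ASM from human placenta; substrate HMU-PC0, 9 uM final; 60 min, 37 °C. Compound preincubation 10 min, ambient temperature.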
TSHR antagonist: human thyrotropin receptor antagonism. 330,000 compounds, 0.2% hits. TSHR-expressing cells, TSH-stimulated cAMP HTRF, 2 h; active compounds read low. activity change, negative = inhibition, % at 11.5 µM. P16473;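 active = activity change below a set negative limit, meaning inhibition stronger than a set level, cut at about -70% in these data; inconclusive = activity change between two set negative limits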; note: % is set by controls: 0 for no effect and ±100 for the full control effect
Target sequence (P16473 whole entry, looked up): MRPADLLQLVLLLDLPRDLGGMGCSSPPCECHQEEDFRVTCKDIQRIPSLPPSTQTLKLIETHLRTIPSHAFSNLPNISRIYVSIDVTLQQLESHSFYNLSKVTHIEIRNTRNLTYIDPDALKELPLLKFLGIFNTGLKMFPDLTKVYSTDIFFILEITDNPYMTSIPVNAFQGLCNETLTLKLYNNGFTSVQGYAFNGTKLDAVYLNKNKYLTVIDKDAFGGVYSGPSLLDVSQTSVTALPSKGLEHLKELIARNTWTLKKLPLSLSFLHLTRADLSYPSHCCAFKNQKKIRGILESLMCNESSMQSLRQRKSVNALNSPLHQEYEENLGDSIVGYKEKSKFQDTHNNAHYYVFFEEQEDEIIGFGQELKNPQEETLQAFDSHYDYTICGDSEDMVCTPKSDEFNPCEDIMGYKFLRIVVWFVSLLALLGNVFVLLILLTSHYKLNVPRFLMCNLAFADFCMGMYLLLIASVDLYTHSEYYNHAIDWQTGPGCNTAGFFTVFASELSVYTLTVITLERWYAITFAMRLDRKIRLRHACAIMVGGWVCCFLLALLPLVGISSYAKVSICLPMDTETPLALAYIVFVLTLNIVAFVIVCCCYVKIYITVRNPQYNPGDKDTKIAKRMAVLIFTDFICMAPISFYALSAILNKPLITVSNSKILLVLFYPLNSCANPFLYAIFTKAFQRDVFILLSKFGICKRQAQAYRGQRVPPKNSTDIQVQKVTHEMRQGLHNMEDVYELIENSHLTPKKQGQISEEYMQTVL
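Competitive HTRF cAMP read-out (cryptate anti-cAMP antibody, cAMP-d2; 30 min, room temperature) in freshly harvested TSHR cells. Compounds added before TSH at EC80 (4nM final), followed by 2 hours' incubation at 37 deg C.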
Six1-Eya2 blk: blocks human Six1 binding to Eya2; 360,000 compounds, 0.56% hits; activity change, % (test concentration not listed); AlphaScreen GST-Six1/His-Eya2 binding, biochemical; active compounds read low; Q15475+O00167; note: % is set by controls: 0 for no effect and ±100 for the full control effect
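Six1/Eya2 binding was read as AlphaScreen signal after compounds were pinned into GST-Six1 plus His-tagged Eya2 (5X stock 250/500 nM) in pH 8.0 Tris/NaCl/TCEP buffer, beads added, then incubated 1 h, 37 C, dark.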
BCR signal inh: chronic active BCR signaling inhibition; ABC-DLBCL IkBa-CBG/CBR reporter, luminescence ratio, 4 h; Potency, µM (doses to about 46.1 µM), inactives show at the highest dose activity change, negative = inhibition, most hits filed as inhibitors; 340,000 compounds, 0.05% hits; active = well fitted inhibition curve with a large enough effect in the signal ratio, with a control signal flat, not every such curve was filed as active; inconclusive = small, poorly fitted or top-dose-only effect, or effect the other way, or a change in a side signal; the % refers to the signal ratio;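 note: potency is the fitted concentration of half-maximal effect; plate controls were basal doxycycline-induced cells for no effect and cells given 10 µM MG132 for full effect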
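TMD8 human ABC-DLBCL cells with doxycycline-inducible IκBα–green luciferase fusion and unfused red luciferase, in 0.5% FBS medium; compounds up to 46 uM, 4 h at 37C. Green/red luminescence ratio, filter-overlap corrected, fitted to concentration-response curves.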
Numbers without * were called inactive; ? = inconclusive; . = no result given; ! = not active in a repeat; [ ] = another dose, or the depositor's remark. Shown are actives, neighbours in structure and some others; about 0.85% of the full set was active somewhere. Cut-off read from the data, not from the text of the source, unless noted: active = activity change below about -65%; inconclusive = mostly about -30% to -63%; inactive = weaker than that.

SMILES | CtBP-E1A inh | S-ASM inh | TSHR antagonist | Six1-Eya2 blk | BCR signal inh
Nc1ccc(S(=O)(=O)NNC(=O)C(=O)NNc2ccccn2)cc1 | -68* | 3% | -5 | -93* | -1%
C=CCNc1nc(-c2c(C)nc3ncccn23)cs1 | -15 | -1% | -8 | -17 | -7%
COc1ccc(NC(=O)N(CCC(C)C)C(C)c2cccs2)c(OC)c1 (stereo not drawn) | . | . | . | . | 9%
COc1ccc(CCNC(=O)C(=O)NCC(c2ccco2)S(=O)(=O)c2ccccc2)cc1OC (stereo not drawn) | . | . | . | . | -8%
Cc1cc(C)c(Nc2cc(S(=O)(=O)O)c(N)c3c2C(=O)c2ccccc2C3=O)c(C)c1 | -88*! | 9% | -27 | -68* | 1%
CC(C)N(Cc1ccccc1)C(=O)COC(=O)/C=C/c1cnc2ccccc2n1 | -87* | -6% | -5 | -22 | ?
NC(=S)NNc1cccc2cccnc12 | -92* | 0% | 11 | -92* | 18%
Cc1ccc(NC2=C(NC(=O)c3ccccc3)C(=O)c3ccccc3C2=O)cc1Cl | 0 | -17% | -5 | -66* | 6%
O=S(=O)(NC[C@@H]1CCC[C@H](CNS(=O)(=O)c2c(F)cccc2F)C1)c1ccc2c(c1)OCCO2 | . | . | 21 | . | 6%
CCSC1=C(C#N)C(c2cccs2)C(C(=O)OC)=C(C)N1 (stereo not drawn) | 20 | 0% | -9 | 16 | -1%
Cc1ccc(N2CC(NC(=O)c3ccc(S(=O)(=O)N4CCCC4)cc3)CC2=O)cc1 (stereo not drawn) | . | . | . | . | -12%
COc1ccccc1OCc1nc(C#N)c(NCCCn2ccnc2)o1 | -4 | -1% | -3 | -1 | -26%
O=C(CC1N=C2c3ccccc3N=C(SCc3ccccc3Cl)N2C1=O)NC1CCCCC1 (stereo not drawn) | . | . | . | . | 0%
O=c1[nH]c(=O)n([C@H]2C[C@@H](O)[C@@H](CO)O2)cc1C=CBr | . | . | -6 | . | .
O=C(Nc1cccc(Cl)c1)c1cc(N=Nc2ccc([N+](=O)[O-])cc2Cl)ccc1O | . | -7% | -98* | -28 | ?
CCCSC1=C(C#N)C(c2cccs2)C(C(=O)Nc2ccccc2)=C(C)N1 (stereo not drawn) | 13 | -8% | -79* | 4 | ?
Cc1ccc(-c2nc3c4ccccc4n(CC(=O)N4CCN(c5ccccc5F)CC4)c(=O)n3n2)cc1 | . | . | . | . | -3%
O=S(=O)(Nc1cccc2cccnc12)c1ccc(S(=O)(=O)N2CCCC2)cc1 | -90* | -1% | 6 | -76* | ?
Cc1ccc(S(=O)(=O)NC(=O)Nc2ccc(N(C)C)cc2)cc1 | ? | -3% | -75* | ? | ?
Cn1ncc(S(=O)(=O)Cc2ccccc2)c(Br)c1=O | . | . | -12 | . | .
COc1ccc(-c2csc(NC(=O)Cc3cccc4ccccc34)c2C(=O)O)cc1 | -67* | -3% | -7 | -67* | ?
CC1CCN(C2=C(NS(=O)(=O)c3ccccc3)C(=O)c3ccccc3C2=O)CC1 | -85* | -8% | -4 | -72* | ?
COc1cc2[nH]c(=S)nc(NCCC(C)C)c2cc1OC | -89* | -4% | -8 | -87* | 8%
O=C(NC1C2CC3CC(C2)CC1C3)c1ccc2c(c1)OCO2 (stereo not drawn) | 6 | 0% | -126* | 5 | 0%
O=C(NNC(=O)c1ccc2c(c1)OCO2)NC12CC3CC(CC(C3)C1)C2 | -17 | 2% | -32 | -1 | ?
SMILES | CtBP-E1A inh | S-ASM inh | TSHR antagonist | Six1-Eya2 blk | BCR signal inh
Cc1ccc(CCNC(=O)C2CCN(S(=O)(=O)c3cccc4cccnc34)CC2)cc1 | 1 | -1% | -107* | 0 | 0%
Cn1cnc(S(=O)(=O)Nc2ccc(Cl)c(C(F)(F)F)c2)c1 | -4 | -2% | 6 | 12 | 0%
O=C(CCSCc1ccccc1Cl)N1CCN(c2ccc(F)cc2)CC1 | . | . | . | . | -4%
Cc1ccc(NC(=O)c2nc(S(=O)(=O)Cc3ccccc3)ncc2Cl)cc1 | 2 | -4% | ? | 4 | ?
CCc1ccc(/C=C/C(=O)c2cc(Br)ccc(=O)c2O)cc1 | 9 | 2% | -87* | -5 | 11%
Cc1cc(/C=N/n2c(COc3ccccc3C)nc3ccccc3c2=O)c(O)c([N+](=O)[O-])c1 | -73* | -28% | ? | -68* | 5%
CC(C)(C)NC(=O)N1CCC(C(=O)O)CC1 | . | . | . | . | -2%
O=c1[nH]c2ccc(Cl)cc2c(-c2ccccc2)c1N1CCOCC1 | -24 | 10% | -1 | 12 | 14%
CC(Oc1ccccc1)C(=O)Nc1nc(-c2ccccn2)cs1 (stereo not drawn) | -87* | -8% | -12 | -68* | ?
COc1ccc(/C=C/C(=O)Oc2ccc(/C=N/NC(=O)c3ccccc3)cc2)cc1OC | -75* | 3% | -3 | 2 | -17%
O=C(NN=Cc1ccc(O)cc1O)c1ccccc1NS(=O)(=O)c1cccs1 | -80* | 0% | -20 | ? | ?
Cc1ccc(Cl)cc1N1C(=O)N(Cc2ccc(C#N)cc2)c2ccccc2S1(=O)=O | . | . | . | . | 10%
CCCSc1nc(C)c(C(C)=O)cc1C#N | 5 | -1% | 11 | 10 | 18µM*
NC(=S)N/N=C/c1c(O)ccc2ccccc12 | . | 16% | 10 | -91* | 2%
Cc1ccc(Nc2nnc(SCC(=O)NCC3CCCO3)s2)cc1C (stereo not drawn) | -77* | -2% | . | -68* | -2%
CCN(CC)c1ccc2nc3ccccc3[n+](CC)c2c1 | -75* | -21% | -140* | -67* | ?
Cc1cc(S(=O)(=O)c2ccc([N+](=O)[O-])cn2)ccc1Br | -19 | 1% | . | -5 | .
COCCCNC(=O)CSc1nc2c(sc3ccccc32)c(=O)n1CCc1ccc(OC)c(OC)c1 | . | . | . | . | 1%
N/C(=N\OC(=O)Cc1ccccc1)c1ccccn1 | -3 | 3% | 0 | 0 | 4%
Cc1cc(C)cc(OCC(=O)NNC(=O)c2ccccn2)c1 | . | 7% | -7 | -68* | -11%
CCCNC(=O)Nc1nc(C(N)c2ccc(OC)cc2)cs1 (stereo not drawn) | ? | . | . | -65* | .
COCCOC(=O)C1=C(C)NC(C)=C(C(=O)OC/C=C/c2ccccc2)C1c1cccc([N+](=O)[O-])c1 (stereo not drawn) | . | . | -13 | . | .
Cc1ccc(NC(=O)CSc2ccc(-c3ccccn3)nn2)c(C)c1 | -25 | -2% | 54 | -26 | 1%
CC(C)(C)c1ccc(/C=N/NC(=S)NCc2ccccc2)cc1 | -15 | -2% | 36 | -5 | 5%
Cc1ccc(C(=O)NC(=S)/C=C2\N(C)c3ccccc3C2(C)C)cc1 | -81* | -12% | -47 | -75* | ?
Cc1ccc(NC(=O)CSc2nnc3c(n2)[nH]c2ccccc23)cc1 | 3 | -3% | 1 | 5 | -3%
COc1cc2cc(-c3ccc(O)cc3O)nc(C)c2cc1OC | -86* | -11% | -13 | ? | ?

High-throughput results (PubChem)
